Rows were chosen to be rich in hits. Some 2.8% of all compounds tested hit in one or more screens of this group.
DAGLB inhibitor = diacylglycerol lipase beta (human) inhibition | HEK293T DAGLB membrane lysate, EnzChek fluorogenic substrate | inhibition, % at 5.17 µM | actives 0.059% (n = 340,000) | AID 504411; in the data active = inhibition above about 34%;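 note: 0% = enzyme with vehicle and 100% = wells lacking enzyme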
Target sequence (Q8NCG7 whole entry, looked up): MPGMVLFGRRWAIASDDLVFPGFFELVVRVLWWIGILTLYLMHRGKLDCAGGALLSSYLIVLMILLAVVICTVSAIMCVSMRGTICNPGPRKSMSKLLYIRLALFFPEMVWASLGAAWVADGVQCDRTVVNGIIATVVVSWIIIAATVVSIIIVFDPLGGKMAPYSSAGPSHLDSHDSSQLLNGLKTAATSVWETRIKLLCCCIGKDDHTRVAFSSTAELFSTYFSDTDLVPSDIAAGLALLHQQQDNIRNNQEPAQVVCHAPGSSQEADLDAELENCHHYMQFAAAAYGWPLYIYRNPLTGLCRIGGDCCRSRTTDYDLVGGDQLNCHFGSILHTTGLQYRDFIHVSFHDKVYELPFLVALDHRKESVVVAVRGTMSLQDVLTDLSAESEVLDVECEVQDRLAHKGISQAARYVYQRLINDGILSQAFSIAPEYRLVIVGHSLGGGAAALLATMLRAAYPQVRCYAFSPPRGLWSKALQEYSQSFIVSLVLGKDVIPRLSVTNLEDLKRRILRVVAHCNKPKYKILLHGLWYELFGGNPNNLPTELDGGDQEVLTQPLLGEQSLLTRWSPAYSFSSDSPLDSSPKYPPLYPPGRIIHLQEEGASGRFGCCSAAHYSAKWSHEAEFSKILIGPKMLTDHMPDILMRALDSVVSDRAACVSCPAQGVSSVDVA
PAFAH1B3 inh = PAFAH1B3 (human) inhibition; Q15102; recombinant PAFAH1B3, FP-rhodamine probe, fluorescence polarization; inhibition, % at 3.39 µM; actives 0.28% (n = 340,000);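 active = inhibition above the screen-wide average of all tested compounds plus 3 SD, cut at about 25% in these data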;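 note: 0% = enzyme with DMSO only and 100% = wells lacking PAFAH1B3 protein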
HTRA1 inh = HTRA1 (human) protease inhibition | recombinant HTRA1, FP-rhodamine activity-based probe, fluorescence polarization | Q92743 | inhibition, % at 5.96 µM | actives 0.5% (n = 340,000) | AID 504803; in the data active = inhibition above about 36%;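 note: 0% = enzyme with DMSO and 100% = wells lacking enzyme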
PAFAH2 FP inh = PAFAH2 (human) inhibition; actives 0.99% (n = 340,000); recombinant PAFAH2, FP-rhodamine activity probe, fluorescence polarization; AID 492956; inhibition, % at 3.39 µM; Q99487;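 active = inhibition above the mean over all tested compounds plus 3 SD, cut at about 30% in these data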;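 note: inhibitors block probe labeling of enzyme so polarization drops; 0% = enzyme with DMSO and 100% = wells lacking PAFAH2 protein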
PAFAH1B2 inh = inhibitors of human PAFAH1B2. P68402. recombinant PAFAH1B2, FP-rhodamine activity probe, fluorescence polarization. AID 492953. inhibition, % at 3.39 µM. actives 1.2% (n = 340,000);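 active = inhibition above the mean of all tested compounds plus 3 SD, cut at about 24% in these data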;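 note: 0% = enzyme with DMSO and 100% = wells lacking PAFAH1B2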
pPAFAH FP inh = pPAFAH (human) enzyme inhibition. inhibition, % at 3.39 µM. recombinant pPAFAH, FP-rhodamine probe fluorescence polarization. actives 1.5% (n = 330,000). AID 463082;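 active = inhibition above the mean inhibition across the screen plus 3 SD, cut at about 25% in these data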;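 note: inhibitors block binding of the rhodamine activity-based probe so polarization drops; 0% = enzyme with DMSO and 100% = wells lacking pPAFAH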
pPAFAH confirm = pPAFAH (human) inhibition, confirmed. shares compounds with pPAFAH FP inh. recombinant pPAFAH, FP-Rh probe fluorescence polarization. inhibition, % at 3.39 µM. actives 72% (n = 2,300). AID 463230;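 active = mean inhibition of the triplicate above the hit cutoff set for the earlier primary screen, cut at about 25% in these data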;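 note: 0% = enzyme with DMSO and 100% = wells lacking pPAFAH enzyme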
The depositor's hits bear a star; x = not tested or not shown.

SMILES | DAGLB inhibitor | PAFAH1B3 inh | HTRA1 inh | PAFAH2 FP inh | PAFAH1B2 inh | pPAFAH FP inh | pPAFAH confirm
CCCNc1c(F)c(F)c2c(C)c3ccccc3nc2c1F | -9 | 12 | 51* | 20 | 6 | 35* | 20
O=C(CCCSc1ccc(Cl)cc1)Nc1cc(S(=O)(=O)N2CCOCC2)ccc1O | -1 | 2 | -5 | 79* | 63* | 91* | 89*
Cc1ccc(S(=O)(=O)N[C@H](C(=O)OCC(=O)N2N=C(c3ccc(Cl)cc3)CC2c2ccco2)C(C)C)cc1 (stereo not given in full) | -2 | 0 | -27 | 1 | -8 | 40* | 9
COc1ccc(S(=O)(=O)N2CCN(C(=O)c3cc4c(s3)CCC4)CC2)cc1 | 0 | 13 | 1 | 25 | 6 | 43* | 34*
CC(C)[C@H](N)C(=O)NC[C@H]1CC[C@H](C(=O)N[C@@H](Cc2ccccc2)C(=O)O)CC1 | 0 | 11 | 2 | 0 | 5 | -3 | x
OC(c1ccccc1)(c1ccccc1)c1ccn[nH]1 | -2 | 3 | -3 | -3 | -3 | 6 | x
O=C(NCCO)c1ccc2nc(-c3ccco3)c(-c3ccco3)nc2c1 | 1 | 40* | 22 | 31* | 19 | 39* | 11
Oc1ccccc1-c1nc2c3ccccc3c3ccccc3c2[nH]1 | 2 | 43* | -21 | 59* | 27* | 45* | 27*
COc1ccccc1NC(=O)Nc1ccc(C(N)=O)cc1 | 0 | 0 | -6 | -1 | 2 | 42* | -1
O=C(/C=C/c1cccs1)c1cc(Br)ccc1OC(=O)N1CCOCC1 | -2 | 0 | -5 | 84* | 3 | 64* | 61*
O=C(NC1CCCC1)c1ccc2nc(-c3ccco3)c(-c3ccco3)nc2c1 | 11 | 14 | 58* | 38* | 16 | 68* | 34*
C/C(=N/NC(=O)c1ccoc1C)c1cccc(NC(=O)C2CC2)c1 | 0 | 10 | 1 | 8 | -1 | 7 | x
N/C(=N\NS(=O)(=O)c1ccc(Cl)cc1)c1ccccn1 | -1 | 8 | 13 | 10 | 8 | 1 | x
COc1ccc(N(CC(=O)NCc2ccco2)C(=O)CCC(=O)Nc2ccccn2)cc1 | -1 | 1 | 1 | 1 | 1 | x | x
OCc1ncc(-c2ccccc2)s1 | -4 | 11 | 8 | 2 | 0 | -1 | x
Cc1ccc(S(=O)(=O)N/N=C/c2cccc([N+](=O)[O-])c2)cc1 | 3 | 13 | 3 | 1 | 4 | 0 | x
CC(=O)Nc1ccc(N=Cc2c(O)c(C(=O)Nc3ccccc3)cc3ccccc23)cc1 | x | x | x | x | x | 11 | x
CC(=O)Nc1cccc(NC(=O)C(C)N2c3cccc4cccc(c34)S2(=O)=O)c1 (stereo not given) | -1 | 7 | -9 | 8 | 1 | 0 | x
CC(=O)CN1Cc2ccccc2/C1=N\C(=O)Nc1ccccc1 | 1 | 9 | -6 | 0 | -1 | 71* | 7
CCOc1ccc(N2CC(C(=O)Nc3cccnc3)CC2=O)cc1 (stereo not given) | 2 | -2 | 9 | 0 | 3 | 8 | x
CCn1c2ccccc2c2cc(NC(=O)c3ccc(Br)o3)ccc21 | 2 | 3 | 6 | 7 | 0 | 42* | 17
CN(Cc1ccccc1)C(=O)c1[nH]cnc1C(=O)N[C@@H](Cc1ccccc1)C(=O)OC(C)(C)C | 0 | 7 | 0 | 4 | 9 | 3 | x
Oc1cccc2ccc(/C=C/c3c(F)cccc3Cl)nc12 | -20 | 10 | 16 | 10 | 3 | 3 | x
O=c1cc(-c2ccc(Cl)cc2)[nH][nH]1 | 11 | 9 | 10 | -11 | 2 | 5 | x
COc1ccccc1/C=C/c1ccc2cccc(O)c2n1 | -3 | 9 | 30 | 6 | -3 | 42* | 24
SMILES | DAGLB inhibitor | PAFAH1B3 inh | HTRA1 inh | PAFAH2 FP inh | PAFAH1B2 inh | pPAFAH FP inh | pPAFAH confirm
CN=c1sc(C(=O)Nc2ccccc2)c(C)n1C | -1 | 2 | -6 | 4 | 4 | 4 | x
N#Cc1cc(N2CCCCC2)c([N+](=O)[O-])cc1C#N | 5 | -4 | 1 | -1 | 1 | 2 | x
Cc1cc(NC(=O)CSCC(=O)Nc2ccc(C)c(C)c2)no1 | -2 | 11 | 1 | -7 | -2 | 2 | x
O=C(CSc1nnc(CNC(=O)c2ccccc2)o1)NCCc1ccccc1 | -1 | 5 | 0 | 3 | 3 | 4 | x
O=C(COC(=O)c1ccc(O)cc1O)Nc1ccc2c(c1)OCCO2 | -2 | 7 | -5 | 8 | 8 | 2 | x
CC(=O)NC(c1cccs1)c1cc([N+](=O)[O-])c2cccnc2c1O (stereo not given) | 23 | 4 | 30 | 3 | 5 | 49* | 46*
O=C1CC(=O)N(Cc2ccco2)C(=O)N1 | -3 | 0 | -7 | 26 | 1 | 37* | 5
Cc1csc(=Nc2ccc(S(=O)(=O)N3CCOCC3)cc2)n1Cc1ccco1 | -1 | 7 | 2 | -2 | 3 | 46* | 10
O=C(NCc1ccccc1)c1ccc2c(=O)[nH]c3c(C(=O)NCC4CCCO4)sc(=S)n3c2c1 (stereo not given) | 6 | 34* | -4 | 54* | 35* | 63* | 81*
COc1ccccc1C1C2=C(CC(C)(C)CC2=O)Nc2nnnn21 (stereo not given) | 0 | 7 | 2 | 3 | -4 | -1 | x
COc1cccc(OCc2cc(/C=N/Nc3ccc(C(=O)O)cc3)ccc2OC)c1 | 3 | -1 | -61 | 15 | 0 | 39* | 65*
COc1ccc(NS(=O)(=O)c2cccc(C(=O)NC3CCC(O)CC3)c2)cc1 (stereo not given) | -1 | 4 | 0 | -11 | 1 | 17 | x
CCc1cc(=O)oc2cc(C)c(CN3CCCC3)c(O)c12 | 5 | -4 | -3 | 23 | 2 | 64* | 21
O=C(Nc1cnc2ccccc2c1)c1ccncc1 | 0 | 4 | 9 | 0 | 4 | 52* | 5
OCCNc1nc(Cl)nc(NCc2ccco2)n1 | 0 | 12 | -3 | 5 | 2 | 0 | x
CC1=NN(c2ccccc2)C(=O)/C1=C\C=C1\N(C)c2ccccc2C1(C)C | 21 | 0 | 4 | -8 | -6 | -1 | x
Cc1ccc(NC(=S)N(CCN(C)C)C(C)c2ccco2)cc1C (stereo not given) | -2 | 4 | 6 | 8 | 0 | 38* | 2
O=C1CC(=O)N(Cc2ccco2)C(=S)N1 | 10 | -10 | -47 | 11 | 0 | 41* | 13
O=S(=O)(c1cccs1)N1CN(Cc2ccc(Cl)cc2)c2nc3ccccc3nc21 | 1 | 8 | -2 | 3 | 9 | 1 | x
COc1ccc(S(=O)(=O)Nc2c(C(=O)O)[nH]c3ccccc23)c(OC)c1 | 3 | 9 | 2 | 6 | 12 | 51* | 5
O=C(CN1C(=O)NC2(CCCC2)C1=O)OCCOc1ccc(Cl)cc1 | 0 | 6 | 3 | 6 | 6 | 5 | x

Compound activity from PubChem BioAssay.
